target: BEST2; assay: pooled miR-30 sensor sort-seq; sequence = guide strand; details: shRNA
Further: reference of the scale not given here.

Sequence | sensor-assay potency score (higher = more potent)
TGGAACTGCATGTCTTCTTTGG | -0.925
ATAAATCACAAGCTTCTCGAAG | -0.809
AACTTCTTGCGCTCCTCGCGGG | -0.5

target: BIRC8; assay: as above; details: shRNA

Sequence | sensor-assay potency score (higher = more potent)
TTGCTTGAAATCAATAACCGCG | 0.0701
TTTCTGTAGTGTCTTTCTGAGC | -1.49
TTGTTAACGGAGTACATCCATG | -1.22
TTTCTTGGTAGTTTGTACCAGA | -0.312
TTGAAATCAATAACCGCGCTGC | 1.02
TTCTTTTAGTTAGTGATGGTGT | 0.0164
TTTACAAAGCTTCTCCTCTTGC | -0.189
TGCAACAAGAACCTCAAGCGTT | -0.815
TAGATCTGCAACAAGAACCTCA | 0.199
TCTTCTAGCAGATATTTGCAAC | -1.19
TAGTTTGTACCAGAGCTCCCTC | -0.717
TCGTATAGCTTCTTGTAGCATA | -0.43

target: BMPR1B; assay: as above; details: shRNA

Sequence | sensor-assay potency score (higher = more potent)
TTTTACTTTTCAGATCTCGATG | -0.74
TCATCCTCTTCTATCATCGTGA | 0.152
TTGAGTACTAAAGATTTCTGTG | 0.176
TTGTTGACTGAGTCTTCTGGAC | -0.721
TTCACCATCTGAATCTGCTTAG | -0.315
TTTCACCATCTGAATCTGCTTA | -0.0649
TTGATCTTCTTTGATGAGGAAT | -1.13
TCTGTGATTAGGTACAACTGGG | 0.0109
TCATCGTGAAACAATATCCGTC | -0.268
TAGGTCTTTATTACATTCGTTC | -0.881
TAGGTCATGATAAGGAAGCTGG | -0.2
TGATATATTTCTGTCTCTCTGA | 0.214
TCTGTCTCTCTGAACCAGCTGG | -0.359
ATTTCTGTCTCTCTGAACCAGC | -0.623
TATTGTTGACTGAGTCTTCTGG | 0.00108
TTGATGCACACAATCTCCCTCA | -0.279
TATTACATTCGTTCCTTTCTGT | 0.878
TTACATTCGTTCCTTTCTGTGC | -0.864
TATTCTTCCACTATACCTCCTG | 0.554
TTCTGTTCAAGCTCTCGTCCAA | -0.142
TCGTGAAACAATATCCGTCTGT | -0.0353

target: BOLA1; assay: as above; details: shRNA

Sequence | sensor-assay potency score (higher = more potent)
TGATTCTTCTCTTTTCTCGGGT | 0.0423
TGAGAGTTCTCTCTCCACTGGG | -0.015
TTGCGAAGCTCTAGCACCTCGG | -0.666
TTGACCTGAAGCAAGTTGCTAT | -0.107
